Consider seven compounds from PubChem BioAssay (EPA / NIEHS).

Activity calls are given as the source filed them. How the source made its calls: active means hit-call score of the fitted dose curve at least 0.9, where 1 is the maximum; inactive means score below 0.9.

Experiment [1] is described as follows: APR_HepG2_CellCycleArrest_24hr: Apredica 24-hour HepG2 Assay for Cell Cycle Arrest (AID 2282905).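 Further: cell cycle arrest scored as ratio of 2N to 4N nuclear DNA content.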 The conditions noted are these: imaging, actives raise or lower the signal. Summed up: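 After 24 h exposure at 0.39–200 uM in 0.5% DMSO, fixed cells received Hoechst 33342 staining. Imaging quantified per-nucleus DNA content; gain or loss fitted against DMSO controls.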

A short description of experiment [2]: APR_HepG2_NuclearSize_24hr: Apredica 24-hour HepG2 Assay for Nuclear Size (AID 2282907). Particulars: high-content imaging, actives raise or lower the signal. A digest of the protocol: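 Nuclear size from Hoechst 33342-stained, formaldehyde-fixed HepG2 nuclei imaged by high-content microscopy, after 24 h dosing at ten concentrations from 0.39 to 200 uM in 0.5% DMSO; gain or loss relative to DMSO baseline.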

Experiment [3] can be described thus: APR_HepG2_CellLoss_24hr: Apredica 24-hour HepG2 Assay for Cell Loss (AID 2282908).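 On AC50: fit in both directions so a hit may be cell loss or gain.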 The conditions noted are these: high-content imaging. Summed up: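 Nuclei stained with Hoechst 33342 after formaldehyde fixation (3.7%) were imaged at 20x to count cells. Exposure lasted 24 hr, at ten concentrations from 0.39 to 200 uM in duplicate, with 0.5% v/v DMSO. Fit bidirectional, relative to DMSO.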

A short description of experiment [4]: APR_HepG2_MicrotubuleCSK_24hr: Apredica 24-hour HepG2 Assay for Microtubule CSK Stabilty (AID 2282909). Particulars: HepG2 microtubule cytoskeleton imaging, actives raise or lower the signal. Summed up:
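Fixed HepG2 cells were stained for alpha-tubulin and imaged after 24 hr exposure to ten concentrations spanning 0.39–200 uM in 0.5% DMSO. Signal change was fitted in both directions relative to DMSO; taxol was the positive control.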

A short description of experiment [5]: APR_HepG2_MitoticArrest_24hr: Apredica 24-hour HepG2 Assay for Mitotic Arrest (AID 2282910). The conditions noted are these: high-content imaging, actives raise or lower the signal. A digest of the protocol:
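Treatment lasted 24 hr in the human HepG2 line at 0.39–200 uM, solvent held at 0.5% DMSO. Fixed cells were stained with Hoechst 33342 and anti-phospho-histone H3, imaged at 20x, and analysed by gain- or loss-of-signal fitting against DMSO.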

Experiment [6] in a line: APR_HepG2_MitoMembPot_24hr: Apredica 24-hour HepG2 Assay for Mitochondrial Membrane Potential (AID 2282911). Particulars: imaging, actives raise or lower the signal. A digest of the protocol:
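HepG2 human liver cells were exposed 24 hr to compounds at 0.39–200 uM (final DMSO 0.5% v/v) in duplicate. MitoTracker Red CMXRos (250 nM, 30 min) was loaded before formaldehyde fixation; fluorescence was imaged by ArrayScan HCS and fitted bidirectionally versus DMSO.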

The nature of experiment [7]: APR_HepG2_MitoMass_24hr: Apredica 24-hour HepG2 Assay for Mitochondrial Mass (AID 2282912). Particulars: high-content imaging, actives raise or lower the signal. Summed up:
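Endpoint is MitoTracker Red CMXRos (250 nM, 30 min, pre-fixation) intensity from 20x high-content imaging, nuclei located by Hoechst. Human HepG2 cells received ten concentrations from 0.39 to 200 uM in 0.5% DMSO for 24 hr, duplicate wells. Bidirectional fit relative to DMSO.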

A short description of experiment [8]: APR_HepG2_CellCycleArrest_72hr: Apredica 72-hour HepG2 Assay for Cell Cycle Arrest (AID 2282914). The conditions noted are these: high-content imaging, actives raise or lower the signal. A digest of the protocol:
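HepG2 cells were exposed to compounds at 0.39–200 uM (0.5% v/v DMSO final, duplicates) for 72 hr, fixed in 3.7% formaldehyde, permeabilized and stained with Hoechst 33342. Nuclear DNA content was quantified by high-content imaging; gain or loss of signal was fitted bidirectionally against DMSO.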

A short description of experiment [9]: APR_HepG2_CellLoss_72hr: Apredica 72-hour HepG2 Assay for Cell Loss (AID 2282915). The conditions noted are these: high-content imaging. Summed up: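 HepG2 cells were exposed for 72 hr to compounds at 0.39–200 uM (ten concentrations, duplicate) in 0.5% v/v final DMSO. Nuclei were stained with Hoechst 33342 after 3.7% formaldehyde fixation, imaged at 20x, and counted; fits bidirectional versus DMSO.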

The nature of experiment [10]: APR_HepG2_P-H2AX_72hr: Apredica 72-hour HepG2 Assay for H2AX Phosphorylation (AID 2282916).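 Further: phospho-histone H2A.x immunostain intensity per cell marking DNA damage.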 The conditions noted are these: imaging, actives raise or lower the signal. A digest of the protocol: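 Phospho-histone H2A.x immunofluorescence, multiplexed with Hoechst and c-Jun, quantified by high-content imaging. Compounds applied to HepG2 for 72 h across ten concentrations (0.39–200 uM, 0.5% DMSO), in duplicate; DMSO baseline.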

A short description of experiment [11]: APR_HepG2_MitoMembPot_72hr: Apredica 72-hour HepG2 Assay for Mitochondrial Membrane Potential (AID 2282917). Particulars: imaging, actives raise or lower the signal. A digest of the protocol:
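HepG2 cells exposed 72 h to compounds at 0.39–200 uM (0.5% v/v DMSO, duplicates); MitoTracker Red CMXRos 250 nM loaded 30 min before 3.7% formaldehyde fixation, imaged by HCS fluorescence. Bidirectional fit versus DMSO.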

Experiment [12] is described as follows: APR_HepG2_MitoticArrest_72hr: Apredica 72-hour HepG2 Assay for Mitotic Arrest (AID 2282918). The conditions noted are these: high-content imaging, actives raise or lower the signal. A digest of the protocol: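 HepG2 cells were exposed for 72 hr to compound at 0.39–200 uM (10 concentrations, duplicate) in 0.5% v/v DMSO, fixed in 3.7% formaldehyde, immunostained for phospho-histone H3 with Hoechst 33342 and imaged by high-content fluorescence; bidirectional fits versus DMSO.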

Experiment [13] can be described thus: APR_HepG2_P-H2AX_24hr: Apredica 24-hour HepG2 Assay for H2AX Phosphorylation (AID 2282920). Particulars: high-content imaging, actives raise or lower the signal. A digest of the protocol: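 HepG2 human liver cells were exposed for 24 hr to compounds at 0.39–200 uM in duplicate, with 0.5% v/v DMSO final. Fixed cells were immunostained for phospho-histone H2A.x plus Hoechst 33342, imaged by HCS fluorescence, and fitted bidirectionally against DMSO.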

The nature of experiment [14]: APR_HepG2_StressKinase_72hr: Apredica 72-hour HepG2 Assay for Stress Kinase (AID 2282921). The conditions noted are these: HepG2 stress kinase (phospho-c-Jun) imaging, actives raise or lower the signal. Summed up: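 Stress kinase signal is phospho-c-Jun immunofluorescence (1:500 primary, Cy3 secondary) in fixed, permeabilized human HepG2 cells imaged at 20x. Exposure lasted 72 hr over ten concentrations from 0.39 to 200 uM, 0.5% DMSO, in duplicate. Bidirectional fit versus DMSO.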

Experiment [15] can be described thus: APR_HepG2_StressKinase_24hr: Apredica 24-hour HepG2 Assay for Stress Kinase (AID 2282922). The conditions noted are these: HepG2 stress kinase (phospho-c-Jun) imaging, actives raise or lower the signal. Summed up: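 After 24 hr compound treatment (up to 200 uM, final DMSO 0.5% v/v), HepG2 cells are fixed and multiplex-labeled; phospho-c-Jun intensity is captured by high-content fluorescence imaging and analyzed relative to DMSO.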

A short description of experiment [16]: APR_HepG2_p53Act_72hr: Apredica 72-hour HepG2 Assay for p53 Activation (AID 2282923).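 Further: average cellular p53 protein immunofluorescence intensity in HepG2 cells.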 Particulars: high-content imaging, actives raise or lower the signal. Summed up: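 After 72 h with compound (ten points, 0.39 to 200 uM, final DMSO 0.5% v/v), fixed HepG2 cells were labelled with sheep anti-p53 and Hoechst 33342 and imaged; gain or loss versus DMSO scored.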

Experiment [17] can be described thus: APR_HepG2_MitoMass_72hr: Apredica 72-hour HepG2 Assay for Mitochondrial Mass (AID 2282924).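 Further: MitoTracker Red CMXRos stain intensity per cell imaged as mitochondrial mass.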 The conditions noted are these: high-content imaging, actives raise or lower the signal. A digest of the protocol: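 Steps: treat HepG2 72 hr (0.39–200 uM, duplicate wells); load MitoTracker Red CMXRos, 250 nM, 30 min; fix with 3.7% formaldehyde, permeabilise with 0.5% Triton X-100; capture images, nuclei via Hoechst 33342; fit bidirectionally against DMSO.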

A short description of experiment [18]: APR_HepG2_NuclearSize_72hr: Apredica 72-hour HepG2 Assay for Nuclear Size (AID 2282925). Particulars: high-content imaging, actives raise or lower the signal. A digest of the protocol: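 Compounds (0.39–200 uM, final DMSO 0.5%) were applied to HepG2 for 72 hr. Cells were then formaldehyde-fixed, permeabilized and labelled with Hoechst 33342. Nuclear diameter was quantified from six images per well.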

Experiment [19] in a line: APR_HepG2_p53Act_24hr: Apredica 24-hour HepG2 Assay for p53 Activation (AID 2282913).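 Further: p53 protein immunofluorescence averaged per cell in HepG2 with Hoechst nuclei.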 Particulars: high-content imaging, actives raise or lower the signal. A digest of the protocol:
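HepG2 cells exposed 24 hr to compounds at 0.39–200 uM (10 concentrations, duplicate), final DMSO 0.5% v/v. After formaldehyde fixation and Triton permeabilization, p53 was immunolabeled (sheep anti-p53, Cy5 secondary) with Hoechst 33342 nuclear counterstain, then imaged by high-content fluorescence microscopy.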

Experiment [20] is described as follows: APR_HepG2_MicrotubuleCSK_72hr: Apredica 72-hour HepG2 Assay for Microtubule CSK Stabilty (AID 2282919). The conditions noted are these: HepG2 microtubule cytoskeleton, high-content imaging, actives raise or lower the signal. Summed up: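 Ten-point dosing (0.39–200 uM, 0.5% DMSO) of HepG2 for 72 hr, with taxol as the cytoskeletal positive control. The cells were formaldehyde-fixed and then stained with alpha-tubulin/Cy5 and Hoechst. Imaging at 20x used a −2 um Z offset for tubulin.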

For `CNC(=O)Oc1cccc2c1OC(C)(C)C2`, the call in experiment [1], in experiment [2], in experiment [3], in experiment [4], in experiment [5] and in experiment [6] was inactive. Further, the outcome in experiment [7], in [8], in experiment [9], in [10], in [11] and in experiment [12] was inactive. The compound was called inactive in experiment [13], in experiment [14], in experiment [15], in [16], in experiment [17] and in [18].

As to `Cc1ccc(N)cc1`, the compound was classed as inactive in experiment [2], in [3], in [4], in experiment [5], in experiment [6] and in experiment [7]. Moreover, the outcome in [19], in experiment [8], in experiment [9], in experiment [10], in experiment [11] and in [12] was inactive. The outcome in experiment [20], in experiment [13], in experiment [14], in [15], in [16] and in experiment [17] was inactive. For the same compound, in [18], the call was inactive.

With `OCCOCCO`, the call in experiment [1], in experiment [2], in experiment [3], in [4], in [5] and in experiment [6] was inactive. Moreover, the compound was classed as inactive in [7], in experiment [8], in experiment [9], in [10], in [11] and in experiment [12]. Also, the compound was called inactive in experiment [20], in [13], in [14], in [15], in experiment [17] and in [18].

Take `CC(C)COC(=O)c1ccccc1C(=O)OCC(C)C`: the half-maximal activity concentration (AC50) (as a rule, the concentration at which the activity in the assay is half-maximal) in experiment [1] was 85.7 µM (active); in experiment [3] it was 87 µM (active); in experiment [6], 53.7 µM (active); in experiment [7], 108 µM (active); in [8], 76.2 µM (active); in [9], 63.2 µM (active). The half-maximal activity concentration (AC50) in experiment [11] was 80 µM (active); in experiment [12], 67 µM (active); in experiment [13] it was 77.3 µM (active); in experiment [17], 84.7 µM (active). In addition, the result in [2], in experiment [4], in experiment [5], in experiment [10], in experiment [14] and in experiment [15] was inactive. For the same compound, in experiment [18], the outcome was inactive.

As to `O=P(OCCCl)(OCCCl)OCCCl`, the compound was called inactive in [1], in experiment [2], in experiment [3], in experiment [4], in experiment [5] and in [6]. Also, the compound was called inactive in experiment [7], in experiment [8], in experiment [9], in experiment [10], in experiment [13] and in [14]. Besides, the compound was classed as inactive in experiment [15] and in [16].

Take `C=CCc1ccc2c(c1)OCO2`: the compound was classed as inactive in experiment [2], in [3], in experiment [4], in [5], in experiment [7] and in experiment [19]. Further, the compound was classed as inactive in experiment [8], in experiment [9], in experiment [10], in [11], in experiment [12] and in experiment [20]. The outcome in [13], in experiment [14], in experiment [15], in experiment [16], in [17] and in [18] was inactive. The AC50 in experiment [6] was 0.0311 µM (active).

`Nc1ccc(N=Nc2ccccc2)cc1`: the concentration at half-maximal activity (AC50) in [1] was 75.5 µM (active); in experiment [8], 23.6 µM (active); in experiment [9], 99.4 µM (active); in experiment [10], 63.4 µM (active); in experiment [16] it was 71.1 µM (active). For the same compound, the outcome in experiment [2], in experiment [3], in experiment [4], in experiment [5], in experiment [6] and in experiment [7] was inactive. For the same compound, the result in [13], in experiment [14] and in [15] was inactive.
